From PubChem BioAssay (NCI)
About 83,000 compounds went through this panel and 20% of them were active in at least one assay; those are over-represented in the sample as a whole.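 Testing used 96-well plates and a 48-hour single-concentration exposure. Example: -40 means 40% of the starting cells died.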 Activity calls are given as the source filed them. The calls were made as follows: active = growth percent below 10; inactive = the rest.

Legend:
Assay in all cases: NCI-60 one-dose screen, 48 h (100 = growth as untreated, 0 = no growth, -100 = all killed)
Conditions in all cases: 10 µM unless noted
NCI-H23 lung = system: NCI-H23 lung
NCI-H226 lung = system: NCI-H226 lung
NCI-H322M lung = system: NCI-H322M lung
HOP-62 NSCLC = system: HOP-62 NSCLC
HOP-92 NSCLC = system: HOP-92 NSCLC
NCI-H522 lung = system: NCI-H522 lung
A549/ATCC NSCLC = system: A549/ATCC NSCLC
786-0 renal = system: 786-0 renal
COLO 205 colon = system: COLO 205 colon
DU-145 prostate = system: DU-145 prostate
K-562 leukemia = system: K-562 leukemia
MALME-3M melanoma = system: MALME-3M melanoma
MDA-MB-231 breast = system: MDA-MB-231 breast
RXF 393 renal = system: RXF 393 renal
SF-268 CNS = system: SF-268 CNS
SF-295 CNS = system: SF-295 CNS
SF-539 CNS = system: SF-539 CNS
UACC-257 melanoma = system: UACC-257 melanoma
M14 melanoma = system: M14 melanoma
NCI-H460 lung = system: NCI-H460 lung

Measured: growth

Cc1[nH]n(-c2cccc(Cl)c2)c(=O)c1/C=C1\C=c2ccccc2=CC1=O
inactive: NCI-H322M lung 84.1% | A549/ATCC NSCLC 60.4% | DU-145 prostate 35.4% | K-562 leukemia 99.1% | MALME-3M melanoma 59% | SF-268 CNS 47.2% | SF-295 CNS 25.6% | SF-539 CNS 72.3% | UACC-257 melanoma 80% | M14 melanoma 18.2%
active: NCI-H23 lung -1.95% | NCI-H226 lung 1.04% | HOP-62 NSCLC -57.9% | HOP-92 NSCLC -2.07% | NCI-H522 lung -11.3% | 786-0 renal -46.8% | COLO 205 colon -83.5% | MDA-MB-231 breast 4.08% | RXF 393 renal -76.9%

C[C@H](c1nc2ccc(C#N)cc2[nH]1)[C@H]1CC[C@H]2[C@@H]3CCC4=CC(=O)CC[C@]4(C)[C@H]3CC[C@]12C
inactive: NCI-H23 lung 59.7% | NCI-H226 lung 78.4% | NCI-H322M lung 94.4% | HOP-62 NSCLC 101% | NCI-H522 lung 69.8% | A549/ATCC NSCLC 63.9% | 786-0 renal 67.4% | COLO 205 colon 79.2% | DU-145 prostate 68.9% | K-562 leukemia 40.8% | MALME-3M melanoma 85.6% | MDA-MB-231 breast 70.1% | RXF 393 renal 64.3% | SF-268 CNS 78.5% | SF-295 CNS 48.7% | SF-539 CNS 62.9% | UACC-257 melanoma 68.2% | M14 melanoma 70.1%
active: HOP-92 NSCLC -9.25%

COC(=O)c1c2c(c(C)[n+]([O-])c1C)C(=O)C(NCc1ccccc1)=CC2=O
active: NCI-H23 lung 9.17% | NCI-H322M lung 7.15% | COLO 205 colon -9.35% | MALME-3M melanoma -77.8% | RXF 393 renal 3% | SF-539 CNS 8.86% | UACC-257 melanoma -22% | M14 melanoma 9.18%
inactive: NCI-H226 lung 73.3% | HOP-62 NSCLC 67.1% | HOP-92 NSCLC 71.1% | NCI-H522 lung 28.8% | A549/ATCC NSCLC 13.7% | 786-0 renal 60% | DU-145 prostate 42.4% | K-562 leukemia 24.4% | MDA-MB-231 breast 10.6% | SF-268 CNS 28.3% | SF-295 CNS 43.5%

COc1ccc(-c2cc(C(=O)N3N=C(c4ccc(N)cc4)CC3c3ccc(Cl)cc3)c3cc(OC)ccc3n2)cc1 (configuration not stated)
inactive: NCI-H23 lung 67.6% | NCI-H226 lung 89.1% | NCI-H322M lung 90.9% | HOP-62 NSCLC 66.6% | HOP-92 NSCLC 59.2% | NCI-H522 lung 44.9% | A549/ATCC NSCLC 86.5% | 786-0 renal 19.2% | COLO 205 colon 96.3% | DU-145 prostate 83.7% | K-562 leukemia 14.6% | MALME-3M melanoma 62.1% | MDA-MB-231 breast 85% | RXF 393 renal 78.9% | SF-268 CNS 68.4% | SF-295 CNS 66.7% | SF-539 CNS 15.4% | UACC-257 melanoma 77.2%
active: M14 melanoma 5.95%

CCN1C(=O)N(CC)C2C1NN=c1s/c(=C\c3ccc(OC)cc3)c(=O)n12 (configuration not stated)
active: NCI-H460 lung 4.22% | NCI-H522 lung -9.26% | COLO 205 colon -7.08% | DU-145 prostate 6.18% | K-562 leukemia 8.38% | SF-539 CNS -21.4% | M14 melanoma 6.11%
inactive: NCI-H23 lung 32.2% | NCI-H226 lung 60.5% | NCI-H322M lung 45.9% | HOP-62 NSCLC 37.1% | HOP-92 NSCLC 33% | 786-0 renal 20.8% | MALME-3M melanoma 40.2% | MDA-MB-231 breast 16.3% | RXF 393 renal 33.9% | SF-268 CNS 49.4% | SF-295 CNS 13.2% | UACC-257 melanoma 56.3%

c1ccc(-c2nc3ccccc3[nH]2)c(OCCCCCOc2ccccc2-c2nc3ccccc3[nH]2)c1
inactive: NCI-H23 lung 80.1% | NCI-H226 lung 85.2% | NCI-H322M lung 103% | HOP-62 NSCLC 124% | NCI-H522 lung 66.1% | 786-0 renal 93% | COLO 205 colon 112% | DU-145 prostate 39.9% | MALME-3M melanoma 66.2% | MDA-MB-231 breast 70.5% | RXF 393 renal 81.1% | SF-268 CNS 55.1% | SF-295 CNS 87.3% | UACC-257 melanoma 71% | M14 melanoma 95.1%
active: HOP-92 NSCLC -21.4% | A549/ATCC NSCLC 8.77% | K-562 leukemia -11.6% | SF-539 CNS 7.96%

O=C1/C(=C/c2cccc(Br)c2)COc2ccc(O)cc21
active: K-562 leukemia 2.93%
inactive: NCI-H23 lung 74.8% | NCI-H226 lung 101% | NCI-H322M lung 97.4% | HOP-62 NSCLC 86.6% | HOP-92 NSCLC 46% | NCI-H522 lung 18.9% | A549/ATCC NSCLC 66.2% | 786-0 renal 50% | COLO 205 colon 84.5% | DU-145 prostate 69.7% | MALME-3M melanoma 78.9% | MDA-MB-231 breast 27.9% | RXF 393 renal 70.6% | SF-268 CNS 67.6% | SF-295 CNS 100% | SF-539 CNS 69.3% | UACC-257 melanoma 99.9% | M14 melanoma 76.5%

Cc1ccc(NC(=O)c2sc3nc(C)c(C(O)c4ccccc4)cc3c2N)cc1 (configuration not stated)
active: NCI-H522 lung 7.09% | COLO 205 colon -15.8% | K-562 leukemia 6.23% | SF-295 CNS 4.89% | SF-539 CNS -4.25%
inactive: NCI-H23 lung 26.4% | NCI-H226 lung 57.4% | NCI-H322M lung 56.8% | HOP-62 NSCLC 31.2% | HOP-92 NSCLC 58.8% | A549/ATCC NSCLC 22.7% | 786-0 renal 40.3% | DU-145 prostate 23.9% | MALME-3M melanoma 49.1% | MDA-MB-231 breast 15.9% | RXF 393 renal 39.3% | SF-268 CNS 49.5% | UACC-257 melanoma 60.2% | M14 melanoma 16.3%
